Only some compounds are listed: those with a hit (about 2.9% of all), similar ones and a draw of the others.
ADAM10 inh: inhibitors of human ADAM10 | recombinant ADAM10, EDANS/DABCYL FRET peptide cleavage, 3 h | O14672 | AID 720582 | 0.62% of 370,000 active | inhibition, % at 7 µM;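 active means inhibition above a per-campaign cutoff equal to the mean of compounds falling between control-based bounds plus 3 SD, cut at about 20% in these data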;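 further: 0% = DMSO wells while the 100% control is not disclosed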
Target sequence (O14672 214-748 limits assumed): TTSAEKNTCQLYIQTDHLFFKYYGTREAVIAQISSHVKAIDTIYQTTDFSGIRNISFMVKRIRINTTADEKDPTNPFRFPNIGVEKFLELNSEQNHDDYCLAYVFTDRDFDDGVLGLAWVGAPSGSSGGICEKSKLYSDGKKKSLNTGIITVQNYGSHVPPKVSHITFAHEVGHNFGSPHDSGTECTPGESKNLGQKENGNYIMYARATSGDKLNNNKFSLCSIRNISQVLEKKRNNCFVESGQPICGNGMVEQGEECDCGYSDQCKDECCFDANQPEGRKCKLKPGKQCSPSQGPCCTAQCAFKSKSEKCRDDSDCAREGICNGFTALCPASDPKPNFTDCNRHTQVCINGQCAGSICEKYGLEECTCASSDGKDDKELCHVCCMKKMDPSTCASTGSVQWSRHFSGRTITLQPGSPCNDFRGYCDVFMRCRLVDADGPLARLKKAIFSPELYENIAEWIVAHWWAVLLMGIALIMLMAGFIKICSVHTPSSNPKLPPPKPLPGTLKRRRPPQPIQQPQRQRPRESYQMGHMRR
ADAM17 inh: ADAM17 inhibition, QFRET primary screen; P78536; recombinant ADAM17, EDANS/DABCYL FRET peptide cleavage; inhibition, % at 6.95 µM; 0.83% of 370,000 active;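 active means inhibition above the mean of compounds lying between control limits plus 3 SD, set per campaign, cut at about 8.5% in these data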;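 further: 0% = DMSO-only wells as the low control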
KLK7 zymogen act: activators of human kallikrein-7 zymogen; P49862; purified proKLK7, EDANS-DABCYL substrate fluorescence; 100% is mature enzyme control, 0% vehicle; activation, % at 7 µM; 0.9% of 370,000 active; AID 652039;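 active means activation above the mean of all tested compounds plus 3 SD, computed per campaign excluding outliers beyond control limits, cut at about 13% in these data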
PLC-gamma1 inh: blocks human PLC-gamma1 enzyme activity. purified PLC-gamma1, fluorogenic substrate, fluorescence. inhibition, % at 12.2 µM. 0.84% of 370,000 active; in the data active means inhibition above about 9.5%
PLC-beta3 inh: blocks human PLC-beta3 enzyme activity | Q01970 | Purified PLC-beta3, fluorogenic substrate, fluorescence | inhibition, % at 12.2 µM | 0.18% of 370,000 active; in the data active means inhibition above about 11%;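 further: 0% = median of compound wells on plate and 100% = full blocker control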
proKLK7 act conf: proKLK7 activation, confirmation | shares compounds with KLK7 zymogen act | AID 686949 | 68% of 3,200 active | purified proKLK7, EDANS-DABCYL substrate fluorescence; scaled: vehicle 0, mature enzyme 100 | activation, % at 7 µM;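 active means activation, as change over the incubation, above the mean of all tested compounds plus 3 SD, cut at about 13% in these data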
EDANS interfere: optically interferes with EDANS-DABCYL signal, flagging KLK7 hits; shares compounds with KLK7 zymogen act; EDANS-DABCYL substrate fluorescence interference, no enzyme, 4 h; solvent 0%, active enzyme control 100%; activation, % at 7 µM; 80% of 3,200 active; AID 686952;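 active means activation above the all-compound mean plus 3 SD, ignoring values outside control-based bounds, cut at about 4.8% in these data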;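 further: value is the 4 h activation minus the activation read at time zero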
EDANS interf: counter-screen for kallikrein-7 activators: EDANS-DABCYL interference, dose response | shares compounds with KLK7 zymogen act | EDANS-DABCYL peptide fluorescence interference, no enzyme | EC50, µM | 20% of 250 active | AID 720493;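 active means compounds that raise the fluorescence signal in this interference counterscreen, with EC50 at or below 10 µM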;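 further: intact quenched peptide substrate alone read at 355 nm excitation and 520 nm emission; signal is fluorescence gain from T0 to T4 after four hours at room temperature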
* = called active by the depositor; i = inactive; nt = no result shown.

SMILES | ADAM10 inh | ADAM17 inh | KLK7 zymogen act | PLC-gamma1 inh | PLC-beta3 inh | proKLK7 act conf | EDANS interfere | others
CC1(C)CC(=O)c2cc(OCC(=O)N3CCCCCC3)ccc2O1 | i | i | 25.6* | i | i | 68.1* | 74.9*
CC(=O)Nc1cncc(-c2ccc(CN(C)C)cc2)n1 | -31.9 | -10.9 | 1.1 | -1.7 | -6.1 | nt | nt
O=C(COC(=O)c1ccc(Br)c(S(=O)(=O)N2CCOCC2)c1)NC1CC1 | 2.8 | -2.5 | 0.7 | -1.6 | 1.1 | nt | nt
Clc1ccc(-c2cnc3cccnn23)cc1 | i | -265.1 | 32.1* | i | i | 36.6* | 21.9* | EDANS interf=>69.5
CC1(C)CC(=O)C2=C(C1)c1c(ccc3ccccc13)NC2c1ccc(OCC(=O)O)cc1 (stereo not given) | i | i | 36.1* | i | i | 23.2* | 18.1* | EDANS interf=>23.2
O=S1(=O)c2ccc(N3CCCC3)cc2Oc2ccccc2CN1Cc1cn(Cc2cccc(C(F)(F)F)c2)nn1 | 8.5 | 4.7 | -0.8 | 6.4 | 0.8 | nt | nt
CS(=O)(=O)/C(C#N)=C/c1cccn1S(=O)(=O)c1ccccc1 | -3.6 | -8.4 | 0.4 | -3.4 | -7.8 | nt | nt
C=CC[C@@]1(c2ccc(Br)cc2OC)Oc2ccccc2-c2nccnc21 | -331.2 | -91.2 | -45.2 | -185.1 | -251.4 | nt | nt
CC(C)CN1C(=O)N2CCc3ccccc3C2CS1(=O)=O (stereo not given) | -6.3 | -7.1 | -0.2 | 0.6 | 1.6 | nt | nt
CN1c2ccccc2Oc2nnc(Cl)cc21 | i | -206.4 | 13.2* | i | i | 28.4* | 34.1*
Cc1ccc(-c2cc(C(=O)NCCCN3CCCC3)c3ccccc3n2)cc1C | i | -185.2 | 9.4 | -104.1 | -146.3 | nt | nt
CCN(C(=O)c1ccco1)c1nc(CC(=O)Nc2ccc(Cl)cc2)cs1 | 2.1 | 2.3 | -0.2 | -2.3 | -1.7 | nt | nt
CC(C)(N[C@@H](Cc1c[nH]c2ccccc12)C(=O)NCCCc1ccccc1)C(=O)NCc1ccccc1 | 11.0 | 3.6 | nt | -0.9 | 1.0 | nt | nt
CS(=O)(=O)c1ccc(NC(=O)C2CCCN(C(=O)c3ccc(Cl)cc3)C2)cc1 (stereo not given) | -10.7 | -2.2 | -0.4 | 0.4 | -7.9 | nt | nt
O=C(Nc1nc2ncccn2c1-c1ccc(F)cc1)c1ccc(F)cc1 | -193.6 | -56.2 | 4.4 | -170.9 | -236.6 | nt | nt
Oc1[nH]c2ccccc2c1N=Nc1ccc(F)cc1 | 9.2 | 3.8 | 97.4* | -6.8 | -4.5 | 35.7* | 55.7*
Cc1cc(NC(=O)CSc2nc(C(C)C)nc3sc(C)c(C)c23)no1 | 5.2 | -0.3 | -0.4 | 0.3 | 1.2 | nt | nt
O=C1c2ccccc2NC(c2cccc(O)c2)N1NS(=O)(=O)c1ccccc1 (stereo not given) | -312.5 | -103.5 | 20.3* | -187.2 | -202.5 | 6.8 | 6.5*
CC(C)OCCCn1c(=N)c(C(N)=S)cc2c(=O)n3ccccc3nc21 | i | -391.9 | 21.9* | -297.2 | -356.6 | 4.0 | 4.3*
CCS(=O)(=O)Nc1cccc(-c2nc3cccnc3s2)c1 | -18.8 | -6.5 | -1.2 | -52.2 | -77.9 | nt | nt
Cn1ccc2c(-c3cccc(C=O)c3)cc3c(c21)C1CCC3O1 (stereo not given) | -18.3 | -1.1 | 17.4* | -14.7 | -17.0 | 15.3* | 13.8*
CCOc1ccc(C2C(C(=O)OC)=CN(CCOC)C=C2C(=O)OC)cc1 | i | i | 26.4* | i | i | -3.7 | -1.9
O=C(C[C@@H]1C[C@@H]2c3cc(NC(=O)C4CCOCC4)ccc3O[C@@H]2[C@H](CO)O1)NCc1ccccn1 | -10.1 | -5.6 | 0.3 | -2.0 | 0.7 | nt | nt
COc1cc(/C=C/C(=O)Nc2ccncc2)cc(OC)c1OC | -390.1 | -129.4 | 28.5* | i | i | 8.5 | 18.4*
Cc1cc(C)n2c(Br)c(CN3CCCC(C)C3)nc2n1 (stereo not given) | -314.0 | -72.5 | 14.9* | -128.9 | -148.4 | 14.0* | 15.6*
SMILES | ADAM10 inh | ADAM17 inh | KLK7 zymogen act | PLC-gamma1 inh | PLC-beta3 inh | proKLK7 act conf | EDANS interfere | others
O=C(Nc1ncccn1)c1ccc([N+](=O)[O-])o1 | i | -166.0 | 816.6* | i | i | 834.0* | 834.5*
O=C1c2ccccc2NC(c2ccccc2)N1CCCN1CCOCC1 (stereo not given) | -479.0 | -219.1 | 14.7* | -289.1 | -333.2 | 12.1 | 10.4*
CCCCc1cc(=O)oc2c(CN(CC)CC)c(O)c(Cl)cc12 | i | i | 63.4* | i | i | 70.2* | 70.7*
CC(C)=CCC/C(C)=C/CN(CC(C)O)CC(C)O (stereo not given) | 10.0 | -3.9 | 0.1 | 3.3 | 4.7 | nt | nt
Cc1cc(O)c2c(-c3ccccc3)cc(=O)oc2c1 | 2.3 | -4.2 | 0.1 | -18.3 | -19.2 | nt | nt
CS(=O)(=O)c1nc(-c2ccccc2)c(-c2ccccc2)[nH]1 | -6.0 | 0.4 | 0.1 | -0.5 | -1.4 | nt | nt
O=C(NC1=NCCS1)c1cc(-c2cccs2)nc2ccccc12 | i | -210.4 | 34.7* | i | i | -27.7 | -14.1
O=C(Cn1nc(-c2ccccc2)ccc1=O)NCCc1ccc(F)cc1 | -2.0 | 0.2 | -0.3 | 0.6 | -0.2 | nt | nt
COc1cccc(C2Nc3ccc4ccccc4c3C3=C2C(=O)CC(C)(C)C3)c1OCC(=O)O (stereo not given) | i | i | 26.3* | i | i | 10.7 | 5.4*
COC(=O)[C@]12C[C@H](CC(=O)N3CCSCC3)C(=O)N(Cc3ccc(Cl)cc3Cl)C1=C[C@H](C(C)(C)C)O[C@@H]2C | -2.3 | -1.6 | 0.3 | -1.6 | 2.8 | nt | nt
COc1ccc2ccccc2c1C=NNC(=O)c1cc(-c2ccc(C)c(C)c2)n[nH]1 | -16.8 | -5.8 | 48.6* | -20.6 | -29.0 | 21.7* | 15.1* | EDANS interf=>69.5
N#Cc1ccc(-c2ccco2)nc1SCc1ccccc1 | -67.6 | -18.4 | -1.7 | -12.8 | -15.2 | nt | nt
CCOP(=O)(OCC)c1nc(-c2cccc3ccccc23)oc1N1CCOCC1 | i | i | 63.1* | i | i | 63.2* | 58.1*
COCCCn1c(=N)c(C(=O)NCC2CCCO2)cc2c(=O)n3ccccc3nc21 (stereo not given) | i | -413.3 | 33.3* | -174.0 | -232.8 | 10.5 | 15.2*
CNc1cncc(-c2cnn(CC(C)C)c2)n1 | i | i | 33.2* | -423.7 | i | 71.9* | 64.2*
COC(=O)CCC1NC(=O)C(Cc2c[nH]c3ccccc23)NC(=O)C2CC(=O)OC(C)C(NC(=O)C(C)NC(=O)C3CCCN3C(=O)C3CCCN3C(=O)C(C)NC(C)=O)C(=O)NC(CC(C)C)C(=O)NC(CCCCNC(=O)CCC(C(=O)NC(Cc3ccc(O)cc3)C(=O)O)NC1=O)C(=O)NC(Cc1c[nH]c3ccccc13)C(=O)N1CCCC1C(=O)NC(CO)C(=O)N2 (stereo not given) | -8.9 | -0.7 | 0.3 | -3.1 | -4.8 | nt | nt
Cc1ncc(CO)c(/C=N/NC(=O)c2ccoc2C)c1O | i | -428.5 | -65.0 | i | i | nt | nt

Screening data as filed in PubChem.
